Pf Dd2 growth: Plasmodium falciparum Dd2 growth inhibition; P. falciparum Dd2 growth, SYBR Green, 72 h; Potency, µM (highest dose often 28.9 µM), inactives show at the top dose activity, negative = inhibition, actives largely listed as inhibitors; 4.3% of 120,000 active; AID 1347417; active means well fitted inhibition curve with a large enough effect;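 further: plate controls were DMSO vehicle for no effect and reference drug for full effect; nearly all actives have a fitted effect of over 65% in size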
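Infected erythrocytes (Dd2, 0.3% parasitemia, 2.5% hematocrit final) are added to compound in RPMI-1640/Albumax II medium, grown 72 h at 37C in low oxygen, then lysed with saponin/Triton-X containing SYBR Green and read by fluorescence.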
The depositor's hits bear a star; i = inactive; [ ] = another dose, or the depositor's remark. Shown is part of a subset that was picked to be rich in hits. Potency means the concentration at half of the fitted maximal effect.

SMILES | Pf Dd2 growth
Cc1cccc(NC(=O)COc2ccc3oc4c(c3c2)CCCC4)c1 | 33%
Cc1nc(C2CC(O)C2)cc(N(C)Cc2ccccc2-n2cccn2)n1 (centres undefined) | -20%
CC(C)CC(=O)N1CCCCCC1c1nnc(-c2ccccc2)o1 (centres undefined) | -15%
O=C(Cn1c(=O)n(Cc2ccc(C(=O)NCc3ccccc3Cl)cc2)c(=O)c2ccccc21)Nc1ccc(F)c(Cl)c1 | 10µM*
COc1cccc(CN2CCc3nn(C)c(=O)n3CC2)c1OC | 40%
Cn1cc([C@@H](NC(=O)CN2CCOc3ccccc3C2)C2CC(O)C2)cn1 (some centres undefined) | 2%
COc1cccc(CN2C[C@@H](COCC3CC3)[C@H](c3ccncc3)C2)n1 | 11µM*
COC1C(=O)N(C2CCN(C(=O)c3cc4ccccc4[nH]3)CC2)C12CCOCC2 (centres undefined) | -26%
Cc1ccccc1CN1CCc2nc(C(=O)NCc3ccncc3)oc2CC1 | i
O=C1CC(c2ccccc2)N(C(=O)CNC(=O)c2c[nH]c3ccccc23)CCCCCN1 (centres undefined) | i
O=C1C(OCC2CC2)C2(CCCCC2)N1C1CCN(Cc2cccnc2)CC1 (centres undefined) | 8.9µM*
COc1ccc(-c2noc(CN(C(=O)C(C)Oc3ccc(C)cc3)C(C)C)n2)cc1 (centres undefined) | 10µM*
O=C(Cc1ccc(F)cc1)N1CCC2(CC1)CC(N(Cc1ccccc1)C1CC1)CCO2 (centres undefined) | 5.6µM*
COc1ccc(-c2ccc(NS(=O)(=O)c3ccccc3)cc2)nn1 | -2%
COc1ccc(C2Cn3nnc(-c4nc(-c5ccc(OC)c(F)c5)no4)c3CO2)cc1 (centres undefined) | -23%
N#Cc1ccc(C(=O)N2C[C@@H]3C[C@H](C2)c2c(-c4cncnc4)ccc(=O)n2C3)cc1 | 32%[44.1 µM]
COc1ccc(-c2[nH]nc3ncc(-c4cccc(CO)c4)nc23)c(C)c1 | -12%[44.1 µM]
CCc1nc2c(c(-c3ccc(Cl)cc3)n1)CCN(C(=O)c1ccccn1)CC2 | -3%
COCCCNC(=O)c1c(C)noc1-c1cc(OC)c(OC)c(OC)c1 | 22%
O=C(Nc1ccccc1)N1CCC2(CC1)C(=O)NCN2Cc1ccc(Cl)cc1 | 3.2µM*
CC(C)c1nc2c(c(-c3ccc(O)cc3)n1)CCN(Cc1ccc(C(F)(F)F)cc1)CC2 | 1.8µM*
CC(C)c1noc(-c2cn(C3CCN(C(=O)c4ccc(F)c(F)c4)C3)nn2)n1 (centres undefined) | 44%
O=C(Nc1ccc(F)c(F)c1)c1cc(S(=O)(=O)N2CCc3ccccc32)ccc1F | 10%
COc1ccc(C)cc1NC(=O)N1CCC(OC2CCN(Cc3ccccc3)CC2)CC1 | 11µM*
CCCn1c2ccccc2c2cnn(CC(=O)NCCN(CC)CC)c(=O)c21 | i
SMILES | Pf Dd2 growth
COc1ccc(S(=O)(=O)NC[C@@H]2C=C(C)[C@H](CC(=O)NCc3ccc(C#N)cc3)C[C@H]2C(C)C)cc1 | -4%
CCCN(CC1CCOC1)C(=O)Nc1cccc(F)c1C (centres undefined) | i[5.79 µM]
Cc1oc2ncnc(N3CCCCC3)c2c1C(=O)Nc1cccc(F)c1 | i
CCCCNC(=O)c1cc(NC(=O)CC)cc2nc(C)ccc12 | -2%
CCC(Sc1nc2cc(OC)c(OC)cc2c2nc(-c3ccccc3)nn12)C(=O)Nc1cccc(C)c1 (centres undefined) | -3%
Cc1cc(C(=O)N2CC(F)(F)C[C@H]2c2nnc(C3CC3)o2)on1 | -25%
Cc1nn(-c2ccc(C(C)C)cc2)c(C)c1[C@@H]1C=C[C@@H](NC(=O)NC2CCCCC2)C1 | 10µM*
CC(C)c1ccc(NC(=O)Cn2c(=O)n(CC3CCC(C(=O)NCCc4ccccc4)CC3)c(=O)c3ccccc32)cc1 (centres undefined) | 3.2µM*
CCOC(=O)c1c(C)[nH]c(C)c1S(=O)(=O)N1CCC(C(=O)N2CCN(c3cc(C)ccc3C)CC2)CC1 | 68%
CN1CCN(c2cc(=O)c3ccnc(-c4cccc(CO)c4)c3o2)CC1 | i
Cc1cccc(Cn2c(CN3CCC(C(=O)NCc4cccnc4)CC3)cc3ccccc32)c1 | i
CCOC(=O)C1(Cc2ccccc2Cl)CCN(S(=O)(=O)c2ccccc2)CC1 | -18%
O=C(c1ccccc1)N1CCC2(CC1)CC(N(Cc1ccccc1)C1CC1)CCO2 (centres undefined) | i
CNC(=O)CCn1ncc2cc(OCc3ccccc3-c3c(Cl)cccc3OC)ccc21 | 4µM*
CC(=O)c1ccc(NC(=O)NC[C@H]2C[C@@H]3CCN2C[C@@H]3CN2CCN(c3ncccn3)CC2)cc1 | i
Cc1ccc(-c2ccc3nnc(CNC(=O)c4ccoc4)n3n2)cc1C | -6%
Cc1cc(C)nc(NS(=O)(=O)c2ccc(NC(=O)COc3ccc(Cl)cc3C)cc2)n1 | i
Cc1ccc(-c2nc3c(c(SCC(=O)N4CCCCC4)n2)Cc2cc(C)ccc2O3)cc1 | -22%
CC(C)(C)C(=O)N1CCC(OC2CCN(Cc3ccccc3)CC2)CC1 | -1%
COCc1nc(CCNC(=O)c2ccoc2)no1 | 114%
NCc1cn[nH]c1-c1ccccc1 | 7%
CCc1ccc(NC(=O)N2C[C@@H](F)C[C@H]2C(=O)N2CCCCC2)cc1 | 16%
Cc1ccc(-c2cn3c(n2)sc2cc(C(=O)NCCCc4ccccc4)ccc23)c(C)c1 | 5µM*
Cc1ccc(S(=O)(=O)NC[C@H]2OC[C@@H](NCc3cccnc3)[C@@H]2O)cc1 | 16%[44.1 µM]
Cn1nc(C2CCCNC2)n(C2CCCC2)c1=O (centres undefined) | 10%
SMILES | Pf Dd2 growth
CCc1cccc(C)c1NC(=O)CN1C(=O)NC2(CCC(C)CC2)C1=O (centres undefined) | 4%
Cn1nc(C(=O)N2CCCCCC2c2nnc(-c3ccccc3)o2)c2ccccc21 (centres undefined) | -21%
O=c1[nH]c(C2CCN(Cc3ccc(OC(F)(F)F)cc3)CC2)nn1Cc1ccccc1 | -30%
O=C(NCCN1CCCCC1)C1Cn2cccc2C(=O)N1Cc1cccnc1 (centres undefined) | 3%
COc1ccc(-c2noc([C@@H]3C[C@H](NC(=O)c4ccc(F)cc4)CN3C)n2)cc1 | i
COc1ccccc1NC(=O)NCCCN1CCN(c2ccc(F)cc2)CC1 | i
COc1ccc2nc3n(c2c1)[C@@H](CNCc1ccc(C(=O)O)cc1)COC3 | 13%[44.1 µM]
COc1cccc(CN2CCCC(C(=O)NCc3ccncc3)CCNC(=O)CC2)c1 (centres undefined) | -5%
CNC(=O)[C@H]1C[C@H](Oc2cccnc2)CN1C(=O)NC1CCCCC1 | -41%
COCC1CN(C)CC12CCN(C(=O)c1ccc(C)cc1C)CC2 (centres undefined) | i
Cc1ccc(-c2nn3c(C)nnc3c3ccccc23)cc1S(=O)(=O)NC(C)(C)CO | -29%
Cc1ccc(C)c(N2CCN(CCCNC(=O)Cn3c(-c4cccs4)cc4ccccc43)CC2)c1 | 7.9µM*
COC(=O)C1=C(C)N=C2SC=C(CC(=O)N3CCC(C)CC3)N2C1c1ccccc1Cl (centres undefined) | i
Cc1ccc2c(c1)N(CCC(=O)NCc1ccccc1Cl)C(=O)CO2 | 46%
O=C1CN(CC(=O)N2CCc3ncnc(N4CC=CC4)c3CC2)C(=O)N1 | -13%
CCn1cc(S(=O)(=O)N2C[C@@H](C(N)=O)[C@H](c3nc(C)no3)C2)cn1 | 18%
COc1cc(-c2nc(-c3ccccc3)c(-c3ccc(Br)cc3)[nH]2)cc(OC)c1O | 1.4µM*
COCCN1C(=O)[C@H]2CN(Cc3ccc(OC)cc3OC)C[C@H]2C1=O | i
CNC(=O)[C@@H]1C[C@H](n2cc(CNS(=O)(=O)c3ccc(C)cc3F)nn2)CN1 | 1%

From PubChem
